# Laboratory results published in PMC5700166.
# Substitutions are numbered along the chain they refer to.
# Key:
# Assay in all cases: protein-binding microarray (PBM); PBM: ~300 nM protein, 6 mM HEPES pH 7.8, 80 mM KCl, 0.5 mM EDTA, 0.5 mM EGTA, 6% glycerol, 35 ng/ul poly-dIdC, 1% milk, 1 h, room temperature; Ap Aiptasia and Nv Nematostella (sea anemones) / Co Capsaspora / Aq Amphimedon (sponge) / Dm Drosophila / Hu human; RHD is the Rel homology domain; high values mean tight binding
# Settings in all cases: dsDNA, one strand shown
# GST-Ap-NF-kB RHD = molecular target: T1, GST-Ap-NF-kB RHD (Exaiptasia pallida (Aiptasia), UniProt A0A913YAJ5 2-422)
# T1 sequence: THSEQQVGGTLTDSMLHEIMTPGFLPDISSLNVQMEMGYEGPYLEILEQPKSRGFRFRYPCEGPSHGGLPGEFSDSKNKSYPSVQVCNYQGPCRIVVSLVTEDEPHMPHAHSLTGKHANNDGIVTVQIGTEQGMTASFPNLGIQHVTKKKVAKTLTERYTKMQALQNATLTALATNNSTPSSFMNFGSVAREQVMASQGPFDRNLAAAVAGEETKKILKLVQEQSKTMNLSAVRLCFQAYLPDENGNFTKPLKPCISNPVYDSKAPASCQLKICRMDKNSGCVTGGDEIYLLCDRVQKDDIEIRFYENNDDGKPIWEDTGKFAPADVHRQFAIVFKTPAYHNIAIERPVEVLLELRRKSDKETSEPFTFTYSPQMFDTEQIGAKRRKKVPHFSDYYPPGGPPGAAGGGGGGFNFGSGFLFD
# [1] = molecular target: T2, GST-Nv-NF-kB (Cys allele) (Nematostella vectensis, UniProt E5G601 2-411)
# T2 sequence: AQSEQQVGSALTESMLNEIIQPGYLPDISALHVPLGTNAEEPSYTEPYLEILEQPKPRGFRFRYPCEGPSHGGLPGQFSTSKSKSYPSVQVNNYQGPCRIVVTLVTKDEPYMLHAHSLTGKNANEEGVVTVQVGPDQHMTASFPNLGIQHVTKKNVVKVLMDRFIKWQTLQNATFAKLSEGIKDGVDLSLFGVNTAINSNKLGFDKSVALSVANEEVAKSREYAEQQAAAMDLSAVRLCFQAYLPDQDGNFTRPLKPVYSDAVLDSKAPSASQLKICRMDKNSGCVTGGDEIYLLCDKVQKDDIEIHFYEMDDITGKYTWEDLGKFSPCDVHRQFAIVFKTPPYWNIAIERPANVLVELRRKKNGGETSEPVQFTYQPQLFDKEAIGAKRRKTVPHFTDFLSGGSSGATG
# [2] = molecular target: T3, GST-Nv-NF-kB (Ser allele) (Nematostella vectensis, UniProt A7UNT2 2-411)
# T3 sequence: T2 sequence with Q21R, C66S, S207N, E215Q, V217A, E225K, A268E, D399E
# GST-Co-NF-kB = molecular target: T4, GST-Co-NF-kB (Capsaspora owczarzaki, UniProt F1ARL5 200-546)
# T4 sequence: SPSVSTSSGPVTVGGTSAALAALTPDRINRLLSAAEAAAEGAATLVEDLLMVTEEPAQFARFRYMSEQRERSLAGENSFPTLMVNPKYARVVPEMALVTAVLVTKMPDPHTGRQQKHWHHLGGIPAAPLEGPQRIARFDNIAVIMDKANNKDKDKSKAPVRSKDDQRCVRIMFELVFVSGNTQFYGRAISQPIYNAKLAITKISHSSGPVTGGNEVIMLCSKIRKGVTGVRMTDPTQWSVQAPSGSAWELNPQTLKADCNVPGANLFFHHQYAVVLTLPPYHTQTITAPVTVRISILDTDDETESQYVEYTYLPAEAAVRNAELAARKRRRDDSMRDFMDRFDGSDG
# GST-Dm-Relish = molecular target: T5, GST-Dm-Relish (Drosophila melanogaster, UniProt Q94527 99-473)
# T5 sequence: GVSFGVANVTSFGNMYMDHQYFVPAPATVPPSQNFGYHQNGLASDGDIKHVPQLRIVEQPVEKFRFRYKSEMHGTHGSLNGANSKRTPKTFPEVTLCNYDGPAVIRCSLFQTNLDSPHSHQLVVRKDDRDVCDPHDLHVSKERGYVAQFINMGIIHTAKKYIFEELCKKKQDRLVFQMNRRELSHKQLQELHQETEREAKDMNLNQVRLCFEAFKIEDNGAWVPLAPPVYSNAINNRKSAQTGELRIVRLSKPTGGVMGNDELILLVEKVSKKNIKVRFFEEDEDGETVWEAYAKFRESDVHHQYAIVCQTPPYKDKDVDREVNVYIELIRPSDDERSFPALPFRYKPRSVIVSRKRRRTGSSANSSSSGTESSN
# GST-Aq-NF-kB = molecular target: T6, GST-Aq-NF-kB (Amphimedon queenslandica, UniProt A9Y5G7 2-389)
# T6 sequence: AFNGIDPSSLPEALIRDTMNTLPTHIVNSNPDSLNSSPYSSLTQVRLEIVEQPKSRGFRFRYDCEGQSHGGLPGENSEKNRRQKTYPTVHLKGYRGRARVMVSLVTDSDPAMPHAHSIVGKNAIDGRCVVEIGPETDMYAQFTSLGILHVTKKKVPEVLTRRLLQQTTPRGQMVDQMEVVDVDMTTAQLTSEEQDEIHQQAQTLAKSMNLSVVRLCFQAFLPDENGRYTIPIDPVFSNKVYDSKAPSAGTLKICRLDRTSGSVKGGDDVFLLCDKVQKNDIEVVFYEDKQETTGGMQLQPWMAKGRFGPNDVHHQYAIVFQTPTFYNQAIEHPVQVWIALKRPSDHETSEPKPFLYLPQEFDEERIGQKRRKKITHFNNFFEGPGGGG
Sequence,binding signal (GST-Ap-NF-kB RHD) [z-score],binding signal [1] [z-score],binding signal [2] [z-score],binding signal (GST-Co-NF-kB) [z-score],binding signal (GST-Dm-Relish) [z-score],binding signal (GST-Aq-NF-kB) [z-score]
CCGATTAACATCAACCAATCCCCTGATGTTAATCGGGTCTTGATTCGCTTGACGCTGCTG,5.19,5.28,6.6,2.16,2.29,3.86
CCGATTAACATCAGTATTCCCCATGATGTTAATCGGGTCTTGATTCGCTTGACGCTGCTG,6.37,7.73,6.79,7.15,4.54,5.32
CCGATTAACATCAAATCCCCCCTTGATGTTAATCGGGTCTTGATTCGCTTGACGCTGCTG,8.14,6.82,7.98,6.62,7.95,6.8
CCGATTAACATCACAATTTTCCCTGATGTTAATCGGGTCTTGATTCGCTTGACGCTGCTG,4.54,6.45,7.95,5.61,2.17,5.58
CCGATTAACATCAGGGGAAGAAATGATGTTAATCGGGTCTTGATTCGCTTGACGCTGCTG,4.46,5.99,6.85,8.71,6.53,4.68
CCGATTAACATCAGGGGTGGGGATGATGTTAATCGGGTCTTGATTCGCTTGACGCTGCTG,4.17,3.38,3.28,5.49,2.85,3.59
CCGATTAACATCAATTTCCCGTATGATGTTAATCGGGTCTTGATTCGCTTGACGCTGCTG,2.46,4.12,4.4,3.1,1.58,3.17
CCGATTAACATCAGGGAAAAACCTGATGTTAATCGGGTCTTGATTCGCTTGACGCTGCTG,5.74,7.26,7.89,3.82,8.13,9.06
CCGATTAACATCACTTTTTTCCCTGATGTTAATCGGGTCTTGATTCGCTTGACGCTGCTG,2.9,4.9,6.59,6.08,2.28,3.49
CCGATTAACATCAACGTTTTCCCTGATGTTAATCGGGTCTTGATTCGCTTGACGCTGCTG,3.04,4.61,6.7,4.29,1.51,3.21
CCGATTAACATCAGGGGATTAAATGATGTTAATCGGGTCTTGATTCGCTTGACGCTGCTG,4.91,6.29,7.01,3.71,5.28,5.21
CCGATTAACATCAGGGGAAGCACTGATGTTAATCGGGTCTTGATTCGCTTGACGCTGCTG,5.88,6.43,6.99,4.4,9.95,6.83
CCGATTAACATCAACGTTTCCCCTGATGTTAATCGGGTCTTGATTCGCTTGACGCTGCTG,5.38,6.77,10.1,7.56,2.48,4.46
CCGATTAACATCACGCCCCCCCCTGATGTTAATCGGGTCTTGATTCGCTTGACGCTGCTG,5.3,4.2,4.8,3.87,4.72,4.89
CCGATTAACATCACAGATTTCCCTGATGTTAATCGGGTCTTGATTCGCTTGACGCTGCTG,3.88,5.4,7.17,4.93,2.66,4.24
CCGATTAACATCAGCCCCCCGTCTGATGTTAATCGGGTCTTGATTCGCTTGACGCTGCTG,3.16,2.22,1.71,3,3.83,3.37
CCGATTAACATCAATTTTTTCCCTGATGTTAATCGGGTCTTGATTCGCTTGACGCTGCTG,3.79,5.88,7.47,6.48,2.71,4.16
CCGATTAACATCACGGGATTTTCTGATGTTAATCGGGTCTTGATTCGCTTGACGCTGCTG,5.11,4.77,4.15,1.98,6.84,5.2
CCGATTAACATCAAGGGAAAAATTGATGTTAATCGGGTCTTGATTCGCTTGACGCTGCTG,3.76,6.35,7,5.22,1.89,5.11
CCGATTAACATCAACCCCCCCCATGATGTTAATCGGGTCTTGATTCGCTTGACGCTGCTG,5.53,4.32,3.55,4.94,5.75,4.01
CCGATTAACATCAATTTATCCCCTGATGTTAATCGGGTCTTGATTCGCTTGACGCTGCTG,5.26,5.83,7.39,7.11,3.35,3.84
CCGATTAACATCAGGGAAACTACTGATGTTAATCGGGTCTTGATTCGCTTGACGCTGCTG,3.54,4.2,4.47,3.89,5.85,5.64
CCGATTAACATCAAGGGAAAAAATGATGTTAATCGGGTCTTGATTCGCTTGACGCTGCTG,3.77,5.84,7.2,5.23,1.86,4.83
